# Sampled rows, rich in hits. Any-hit rate of the full collection: about 3.5%.
# TEAD-YAP inh = TEAD-YAP interaction inhibition | HEK-TIYL cells, TEAD-Gal4/YAP UAS-luciferase luminescence | inhibition, % at 9.12 µM | 1.4% of 640,000 active; in the data active = inhibition above about 32%
# GPR151 activ = human GPR151 activation; Q8TDV0; PathHunter beta-arrestin GPR151 cells, luminescence; activation, % at 11.2 µM; 1% of 650,000 active; in the data active = activation above about 4.9%
# Target sequence (Q8TDV0 whole entry, looked up): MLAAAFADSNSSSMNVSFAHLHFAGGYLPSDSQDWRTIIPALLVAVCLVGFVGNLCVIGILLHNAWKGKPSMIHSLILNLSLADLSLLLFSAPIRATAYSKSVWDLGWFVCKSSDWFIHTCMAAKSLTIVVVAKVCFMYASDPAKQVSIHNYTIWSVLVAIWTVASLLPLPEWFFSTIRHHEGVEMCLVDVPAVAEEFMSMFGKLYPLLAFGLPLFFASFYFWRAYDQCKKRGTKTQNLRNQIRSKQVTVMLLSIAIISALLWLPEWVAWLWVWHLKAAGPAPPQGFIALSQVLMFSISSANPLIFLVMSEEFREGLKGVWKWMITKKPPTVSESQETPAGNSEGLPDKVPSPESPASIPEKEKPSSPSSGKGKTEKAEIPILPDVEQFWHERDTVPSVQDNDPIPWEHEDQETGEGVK
# FBW7 activator = activators of human E3 ligase FBW7; Q969H0; AlphaScreen FBW7–phospho-cyclin E peptide binding, activator screen; normalized activity (activation), % at 26.1 µM; 0.13% of 650,000 active; AID 1259310; in the data active = normalized activity above about 1.9%;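 note: purified mutant Fbw7 with reduced substrate affinity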
# MITF primary = inhibitors of human MITF; O75030; AlphaScreen MITF homodimerization, bead proximity signal; inhibition, % at 2.6 µM; 0.91% of 650,000 active; in the data active = inhibition above about 50%
# MITF confirm = confirmation of human MITF inhibitors; inhibition, % at 2.6 µM; AlphaScreen MITF homodimerization, biotin/His-MITF beads; 16% of 4,700 active; AID 1259372; shares compounds with MITF primary;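 active = inhibition above a cutoff derived from the DMSO control wells, cut at about 28% in these data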;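 note: inhibitors lower the bead chemiluminescence by keeping MITF from dimerizing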
# AS interf DR = AlphaScreen optical interference, dose response counter-screen; shares compounds with MITF primary; AlphaScreen optical interference counterscreen, cell-free; IC50, µM; 6% of 480 active; AID 1259373; call rule not given here
# AlphaScreen intf2 = counter-screen: compounds optically interfering with AlphaScreen; shares compounds with MITF primary; LysRS AlphaScreen counterscreen, signal interference, triplicate; inhibition, % at 2.6 µM; 7.6% of 4,700 active; AID 1259376;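 active = inhibition above a cutoff derived from the DMSO control wells, cut at about 30% in these data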
# Hits are given with their value; 0 = inactive; - = not tested or not shown.
SMILES,TEAD-YAP inh,GPR151 activ,FBW7 activator,MITF primary,MITF confirm,AlphaScreen intf2,others
CC(=O)c1ccc(NC(=O)c2cc(-c3ccc(C)c(C)c3)nc3ccccc23)cc1,0,0,0,0,-,-,
CCN1CCN(CCOCCOc2ccc3ccccc3c2Cl)CC1,0,0,0,51,0,0,
CC(=O)O/C(=C\Oc1ccccc1OC(C)=O)c1ccc([N+](=O)[O-])cc1,0,0,0,0,-,-,
CCOC(=O)c1c(-c2ccc(F)cc2)csc1NC(=O)CN1CCN(CC)CC1,0,0,0,63,0,0,
CCS(=O)(=O)N1CCN(Cc2ccc(OC)c(OC)c2)CC1,0,0,0,0,-,-,
COc1ccc(C(=O)Nc2ccncc2)cc1[N+](=O)[O-],0,0,0,0,-,-,
COc1cc(OC)cc(C(=O)N2CCN(Cc3ccc(Cl)cc3)CC2)c1,0,0,0,58,0,0,
CC(=O)N/C(=C\c1ccccc1)C(=O)OCC(=O)OC(C)(C)C,0,0,0,54,0,0,
O=C(N/N=C/c1cc(O)ccc1Br)c1cccnc1,66,0,0,59,88,100,
Cc1cc(O)c2/c(=N\N)c(-c3csc(C)n3)c(C(F)(F)F)oc2c1,0,0,0,0,-,-,
O=C(CNC(c1ccccc1)c1ccccc1)NNC(=O)c1ccccc1Br,0,0,0,63,0,0,
CCN(c1ccccc1)c1c([N+](=O)[O-])ccc2nonc12,0,0,0,66.0,59.4,54.5,
O=C(Nc1ccc2c(c1)OCO2)C1CC12CCN(C(=O)c1cc(-c3ccccc3)n[nH]1)CC2 (stereo unspecified),0,0,0,0,-,-,
Cc1ccc(N(CC(O)Cn2c3ccccc3c3ccccc32)S(=O)(=O)c2ccc(C)cc2)cc1 (stereo unspecified),0,0,0,0,-,-,
CCN(CC)CCN(C)Cc1ccc(NC(C)=O)cc1,0,0,0,64,0,0,
Cc1ccc(-c2csc(NC(=O)COc3ccccc3C(C)(C)C)n2)cc1,0,0,0,55.6,0,0,
CCCCCn1c(SCc2ccc(C)cc2)nc2cc(C(=O)NCc3ccco3)ccc2c1=O,0,0,0,0,-,-,
OC(CON=C1c2ccccc2-c2ccccc21)CN1CCNCC1 (stereo unspecified),0,0,0,77,0,0,
CC(=O)C1=C(O)C(=O)N(CCN2CCNCC2)C1c1ccc(F)cc1 (stereo unspecified),0,0,0,101,0,0,
c1ccc(CC2(c3ccccc3)CCNC2)cc1 (stereo unspecified),0,0,0,56,0,0,
Cc1ccc(-c2ncn(-c3ccc(Nc4cc(Nc5ccccc5C(N)=O)c(C5CC5)cn4)cc3)n2)cn1,0,0,0,0,-,-,
Cc1ccc2cc(CN(CCCO)Cc3nnnn3CCc3ccccc3)c(=O)[nH]c2c1C,0,0,0,0,-,-,
COc1ccc(C2Oc3c(OC)cccc3C3CC(c4ccco4)=NN32)cc1 (stereo unspecified),0,0,0,0,-,-,
CN(CCC#N)C(=O)COC(=O)c1ccc([N+](=O)[O-])cc1Cl,0,0,0,0,-,-,
O=C(CCC(=O)Nc1ccc(Cl)cc1)Nc1ccc(Cl)cc1,0,0,0,0,-,-,
SMILES,TEAD-YAP inh,GPR151 activ,FBW7 activator,MITF primary,MITF confirm,AlphaScreen intf2,others
O=C(O)c1cccc(-n2cccc2/C=C\[N+](=O)[O-])c1,0,0,0,63,59,0,AS interf DR=0
COc1ccc(/C=C/C(=O)N2CCN(c3ccc([N+](=O)[O-])cc3)CC2)cc1,0,0,0,0,-,-,
Cn1c(N)c(C(=O)COc2cccc(F)c2)c(=O)n(C)c1=O,0,0,0,0,-,-,
CN(C)c1ncc(CN2CCN(Cc3ccc(F)cc3)C(CCO)C2)s1 (stereo unspecified),0,0,0,0,-,-,
CCOC(=O)c1c(-c2ccc(OC)c(OC)c2)csc1NC(=O)CN1CCCC1,0,0,0,0,-,-,
C#CCN(C)C(C(C)=O)C(C)C (stereo unspecified),0,0,0,0,-,-,
COc1ccc(CN2CCC(C(=O)N3CCc4ccccc4C3)CC2)c(OC)c1,0,0,0,53,0,0,
FC(F)(F)c1ccc(-c2noc(-c3cc(-c4ccc(Cl)cc4)nc4ccccc34)n2)cc1,0,0,0,56,0,0,
Cc1cccc(NC(=O)CN(c2ccc(I)cc2)S(C)(=O)=O)c1,0,0,0,71,0,0,
CC(C)(C)n1ncc2c(=O)n(Cc3cccc(Cl)c3)cnc21,0,0,0,62.3,0,0,
CC(=O)c1ccc(-c2ccc(/C=C/[N+](=O)[O-])o2)cc1,0,0,0,69.1,55.6,31.4,
C=CCN(C(=O)c1ccc(N2CC3CC(C2)c2cccc(=O)n2C3)c(NC(=O)c2cc(OC)cc(OC)c2)c1)c1ccccc1 (stereo unspecified),0,0,0,0,-,-,
CCN(CC(=O)Nc1nc2c(s1)C(=O)CC(C)(C)C2)c1ccccc1,0,0,0,0,-,-,
COc1ccc2c(c1)CC(C(=O)Nc1ccc(-c3cn[nH]c3)cc1C(=O)N(C)OC)CO2 (stereo unspecified),0,0,0,51.2,51.2,0,AS interf DR=0
CCOc1ccc(S(=O)(=O)NC2CCCCC2)cc1-c1nc2c(C(C)(C)C)nn(C)c2c(=O)[nH]1,0,0,0,76.8,0,0,
Fc1ccc(CN2CCN(Cc3ccncc3)CC2)cc1,0,0,0,83,0,0,
N#Cc1c(N)nc(SCC(N)=O)c(C#N)c1-c1ccccc1Cl,0,0,0,85,0,0,
COc1ccc(S(=O)(=O)N2CCC(C)CC2)cc1OC,0,0,0,0,-,-,
CCC(C)C(=O)N1CCC(C(=O)Nc2ccc(-c3nc4ccccc4o3)cc2)CC1 (stereo unspecified),0,0,0,0,-,-,
COc1cc(C(=O)N2CCN(Cc3cccc4ccccc34)CC2)cc(OC)c1OC,0,0,0,57,0,0,
CSc1nc(N)nc(SCC(=O)Nc2ccc(C)cc2)c1C#N,0,0,0,0,-,-,
O=C(CCCn1c(SCC(=O)NCCC2=CCCCC2)nc2ccccc2c1=O)NCCCN1CCOCC1,0,0,0,0,-,-,
CCOC(=O)c1c(N)n(C(C)CO)c2nc3ccccc3nc12 (stereo unspecified),0,0,0,53,0,0,
COc1ccc(N2C(=O)CC(N3CCN(c4ccccc4O)CC3)C2=O)cc1 (stereo unspecified),0,0,0,0,-,-,
C=CCNC(=O)COC(=O)c1cc(-c2ccco2)nc2ccccc12,0,0,0,57,65,0,AS interf DR=0
SMILES,TEAD-YAP inh,GPR151 activ,FBW7 activator,MITF primary,MITF confirm,AlphaScreen intf2,others
O=C(c1cccc(F)c1)N1CCN(Cc2ccc(F)cc2)CC1,0,0,0,65.8,0,0,
O=C(CNC(=S)N(Cc1ccccc1)Cc1cccs1)N1CCCC1,0,0,0,0,-,-,
CCc1nc(NCC(C)C)c2nnn(Cc3ccccc3)c2n1,0,0,0,61,0,0,
O=C(CNCCN1CCCCC1)Nc1ccccc1N1CCOCC1,0,0,0,86.4,0,0,
CCOC(=O)C1=CS/C(=C2/C(=S)C(C)(C)Nc3c(OCC)cccc32)S1,0,0,0,53,-,-,
O=C1c2ccccc2-c2onc3c(N4CCOCC4)cc(N4CCCCC4)c1c23,0,0,0,0,-,-,
Cc1cc(C(=O)COC(=O)c2n[nH]c3ccccc23)c(C)n1-c1ccc2c(c1)OCO2,0,0,0,0,-,-,

# Screens deposited in PubChem BioAssay by The Scripps Research Institute Molecular Screening Center.
